The whole screen tested about 640,000 compounds, of which about 9,300 (1.5%) were called active. No stated cut-off is given here; in the data, active means inhibition above about 32%; inactive means the rest. What follows is part of a selection rich in actives, with near analogues and random picks from the rest.
Assay: TEAD-YAP interaction inhibition, primary screen, TEAD-YAP interaction inhibitor project, luminescence, HEK-TIYL cells (AID 1259422);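 further: 0% = median of test compound wells and 100% = reference inhibitor wells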
Conditions: TEAD-Gal4/YAP UAS-luciferase luminescence, at 9.12 µM, active compounds read high

Structure (SMILES)	inhibition
COc1ccccc1NC(=O)NC(CC(=O)O)c1ccc(C)cc1 (centres undefined)	3.42% (inactive)
CCOC(=CNc1ccc2nsnc2c1)OCC	-2.05% (inactive)
COc1ccc2ncc(S(=O)(=O)c3ccc(C)cc3)c(N3CCOCC3)c2c1	-1.64% (inactive)
COc1ccc(C(=O)Nc2c3c(nn2-c2ccc(F)cc2)CS(=O)C3)c(OC)c1 (centres undefined)	0.99% (inactive)
CCOc1ccc(C2C(C#N)=C(N)N(N(C)C)C3=C2C(=O)CC(c2ccccc2)C3)cc1 (centres undefined)	17.9% (inactive)
Oc1c(CN2CCN(c3cccc(Cl)c3)CC2)cc(Br)c2cccnc12	5.69% (inactive)
COc1ccc(Nc2c(C#N)cnc3ccccc23)cc1Cl	49.7% (active)
CCOC(=O)c1sc(NC(=O)c2cccc(Cl)c2)c(C(=O)OCC)c1C	-1.99% (inactive)
COc1ccc(NC(=O)CNC(=O)Cn2cnc3sc(C)cc3c2=O)c(OC)c1	7.78% (inactive)
O=C(NCc1ccccc1)C1CC12CCN(Cc1ccsc1)CC2 (centres undefined)	50.1% (active)
O=C1CCC(=O)N1c1ccc(-c2nc3scc(-c4cccs4)c3c(=O)o2)cc1	-7.68% (inactive)
Cc1cc(C(=O)Nc2ccccc2C(F)(F)F)ccc1[N+](=O)[O-]	-8.76% (inactive)
CCCOCc1c[nH]c(=O)[nH]c1=O	-4.81% (inactive)
CCCN1C(=O)c2ccccc2NC1c1ccc(OC)c(COc2ccc(Cl)cc2)c1 (centres undefined)	1.41% (inactive)
COC(=O)C1=CN(Cc2ccc(OC)c(OC)c2)C=C(C(=O)OC)C1c1cccc(OCc2ccccc2)c1	55.4% (active)
N#CC(C#N)=Cc1ccc(N2CCN(Cc3ccccc3)CC2)c([N+](=O)[O-])c1	4.11% (inactive)
COc1c(C(=O)Nc2ccc(NC(C)=O)cc2)ccc2ccccc12	-28.1% (inactive)
CCc1ccc(NC(=O)C2CCN(S(=O)(=O)c3ccc4c(c3)CCC(=O)N4)CC2)cc1	-10.1% (inactive)
CC(=O)N(C1=C(N2CCOCC2)C(=O)c2ccccc2C1=O)C1CCCCC1	13.4% (inactive)
c1ccc2c(c1)OCC(c1nc3ccc(-c4ccncc4)cc3[nH]1)O2 (centres undefined)	-24.1% (inactive)

Structure (SMILES)	inhibition
COCCNC(=O)Cn1cnc2c(nnn2-c2ccc(Cl)cc2)c1=O	2.42% (inactive)
Cc1cc(NC(=O)c2cccn(OCc3ccc(F)cc3)c2=O)no1	-2.96% (inactive)
CC(=O)N1c2ccccc2N=C(c2ccc(C)cc2)CC1c1ccc([N+](=O)[O-])cc1 (centres undefined)	2.03% (inactive)
Oc1ccc2ncccc2c1C(Nc1ccccn1)c1ccccc1 (centres undefined)	6.96% (inactive)
COc1ccccc1NC(=O)N1CCC2(CC1)OCc1cc(SC)cc(C)c1O2	1.69% (inactive)
NC(=O)CN(c1cc(C(F)(F)F)ccc1Cl)S(=O)(=O)c1ccccc1	-1.66% (inactive)
CSc1ncc(Cl)c(C(=O)N2CCN(c3cccc(Cl)c3)CC2)n1	39% (active)
CC(C)n1cnc2c(NCCOc3ccccc3)nc(-c3ccc(C(=O)NC4CC4)cc3)nc21	13.6% (inactive)
COc1ccccc1N1CCN(Cc2cc(=O)c(OCc3ccc(Cl)cc3)co2)CC1	6.69% (inactive)
CCN1C/C(=C/c2ccc(NC(C)=O)cc2)C(=O)/C(=C/c2ccc(NC(C)=O)cc2)C1	77.6% (active)
O=C(Nc1ccc(N2CCOCC2)cc1)c1csc(Nc2ccc(-n3ccnc3)cc2)n1	17.6% (inactive)
Cc1cc(C)c(/C=C/c2cc(C(F)(F)F)[nH]c(=O)n2)cc1C	-9.26% (inactive)
CCOc1cc(/C=C(\C#N)c2nc3ncc(Br)cc3[nH]2)ccc1O	-0.3% (inactive)
COCCNc1cc(-c2cncc(-c3ccc(F)cc3)c2)nc(C)n1	-1.76% (inactive)
O=c1c2c(nc3n1CCCCC3)sc1c(O)cccc12	92.2% (active)
O=C(C(Cc1ccccc1)NS(=O)(=O)c1cccs1)N1CCc2ccccc21 (centres undefined)	7.02% (inactive)
COc1cc(C(=O)NC(c2ccccc2Cl)c2cc([N+](=O)[O-])c3cccnc3c2O)cc(OC)c1OC (centres undefined)	-0.41% (inactive)
O=C(NCc1cccc(C(F)(F)F)c1)c1csc(Nc2nccc3ccccc23)n1	-0.98% (inactive)
Cn1ncc([N+](=O)[O-])c1C(=O)Nc1ccc2nc(NC(=O)C3CCCCC3)sc2c1	66.2% (active)
COc1ccc(C2CC(C(F)(F)F)n3ncc(C(=O)N4CCN(c5cccc(Cl)c5)CC4)c3N2)cc1OC (centres undefined)	-6.74% (inactive)

Structure (SMILES)	inhibition
CCOC(=O)CC(=O)CSc1ccc2nnc(-c3ccc(Cl)cc3)n2n1	1.1% (inactive)
COc1cc(Nc2nc(Nc3cccc(N(C)C)c3)nc3nc[nH]c23)cc(OC)c1OC	46% (active)
COc1ccc(C2C(C#N)=C(N)Oc3cc(C)n(Cc4ccco4)c(=O)c32)c(OC)c1 (centres undefined)	6.86% (inactive)
Cc1ccc(-c2cncc(-c3cc(NCc4ccco4)nc(C)n3)c2)cc1	-4.33% (inactive)
CCC(/C=C1\Sc2ccc(-c3ccccc3)cc2N1CC)=C\c1sc2ccc3ccccc3c2[n+]1CC	21.8% (inactive)
CS(=O)(=O)c1ncc(Cl)c(C(=O)Nc2ccc(Cl)c(C(F)(F)F)c2)n1	51% (active)
CCN(Cc1ccccc1)S(=O)(=O)c1ccc(F)c(C(=O)Nc2ccc(C)cc2)c1	-16.5% (inactive)
COc1cccc(/C=C/C(=O)c2ccc3c(c2)OCCO3)c1	-34.3% (inactive)
Ic1ccc2ncnc(NCc3ccco3)c2c1	15.7% (inactive)
CC(=O)Nc1ccc(CN2CCOCC2)cc1	-2.53% (inactive)
COc1ccc2[nH]cc(CCNC(=O)C3CCN(c4nc5ccccc5n4C)CC3)c2c1	34.1% (active)
CCOc1ccc(C(=O)CCC(=O)OCC(=O)c2ccc3c(c2)OCCO3)cc1	5.42% (inactive)
CC(C)n1cnc2c(NCCCN3CCCC3=O)nc(Nc3ccc(-n4ccnc4)cc3)nc21	44.4% (active)
Cc1cc(O)cc2c1C(=O)/C(=C/c1cc3ccccc3o1)O2	71.4% (active)
O=C(CCc1nnc(-c2ccccc2)o1)NCCc1ccccc1Cl	-37.1% (inactive)
CCN(CC)c1ccc2cc(-c3csc(-c4nc(-c5cc6ccc(N(CC)CC)cc6oc5=O)cs4)n3)c(=O)oc2c1	4.64% (inactive)
Cc1ccc(NC(=O)C2CC3CCCN3C23C(=O)Nc2ccccc23)cc1 (centres undefined)	11.1% (inactive)
N#Cc1ccc(OCC(=O)Nc2ccc3c(c2)C(=O)c2ccccc2C3=O)cc1	-21.1% (inactive)
CC(C)[C@@H](CO)Nc1ccc2ncc(-c3ccccc3F)n2n1	57.3% (active)

Reference: PubChem BioAssay AID1259422 (The Scripps Research Institute Molecular Screening Center, 2018)
